Records with an inconclusive call do not appear. Where a call stands in place of a potency, no number is given. The source made the active and inactive calls. Unless noted, the call rests on the fitted dose curve; in most records, active means well fitted curve in the direction sought with a large enough effect; inconclusive means small, poorly fitted or top-dose-only effect, or another doubt; inactive means no such curve, though single readings can be large; an effect the other way counts as inactive or inconclusive.
Assays:
[1] = target: ATP-dependent DNA helicase Q1 (Homo sapiens) (UniProt P46063); assay: qHTS Validation Assay for Inhibitors of RecQ-Like Dna Helicase 1 (RECQ1) (AID 2353)
How it was run: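 50 nM RECQ1T1 preincubated 15 min with compound in Tris pH 8.0 buffer with MgCl2, DTT, Tween-20 and 2.5 ug/ml poly(dI-dC); started with 200 nM TAMRA/BHQ-2 forked duplex and 2 mM ATP. Unwinding read as fluorescence (525/598 nm), two reads 2 h apart.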

[2] = target: RecQ-like DNA helicase BLM (Homo sapiens) (UniProt P54132); assay: qHTS Validation Assay for Inhibitors of Bloom's syndrome helicase (BLM) (AID 2364); further: potency means the concentration at half of the fitted maximal effect
How it was run: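 Forked 20-bp duplex substrate (200 nM, TAMRA/BHQ-2) plus 2 mM ATP added after 15 min compound preincubation with 50 nM enzyme, pH 8.0, poly(dI-dC) 2.5 ug/ml. Strand separation followed by fluorescence (525/598 nm) over 2 h, normalized to enzyme-free and DMSO controls.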

[3] = Cytometric Cell-Based qHTS for Inhibitors of the mTORC1 Signaling Pathway in MEF (Tsc2-/-, p53-/-) Cells (AID 2660);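 further: Tsc2 and p53 null MEFs carrying empty vector with compound for 24 h; percent of cells above a phospho-rpS6 to PI ratio cutoff in each well; series mostly up to about 38 µM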
How it was run: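 Readout: Alexa-488 phospho-rpS6 (Ser235/236) intensity divided by PI intensity, thresholded against 7.5 nM rapamycin wells and reported as % positive cells. PI cell count served as the viability measure. Compound exposure was 24 hrs at 37 degree Celsius.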

[4] = High Content Imaging Cell-Based qHTS for Inhibitors of the mTORC1 Signaling Pathway in MEF (Tsc2-/-, p53-/-) Cells (AID 2666);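 further: percent of cells scored positive for phospho-rpS6 Ser235/236 immunostaining by imaging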; further: potency means the concentration at half of the fitted maximal effect
How it was run: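 Cells were plated, dosed with compound after 24 hrs, and incubated another 24 hrs at 37 degree Celsius. Fixed cells were immunostained for phospho-rpS6 Ser235/236 and counterstained, and the normalized signal was scored as % active cells against rapamycin and DMSO controls.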

[5] = High Content Imaging Cell-Based qHTS for Inhibitors of the mTORC1 Signaling Pathway in MEF Cells (AID 2667);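 further: Tsc2-/- p53-/- MEFs stably re-expressing wild-type Tsc2 exposed 24 h; series mostly up to about 38 µM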
How it was run: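 Immunofluorescence for rpS6 phosphorylation in MEFs of Tsc2-/-, p53-/- background rescued with WT Tsc2. Compound exposure lasted 24 hrs. Inhibition was scored against rapamycin-treated control wells.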

[6] = Cytometry Cell-Based qHTS for Inhibitors of the mTORC1 Signaling Pathway in MEF cells (AID 2668); further: potency means the concentration at half of the fitted maximal effect
How it was run: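 Tsc2-/-, p53-/- MEFs re-expressing WT Tsc2; cpd 24 hrs, 37 degree Celsius; PFA fix, Alexa-488 p-rpS6 (Ser235/236) Ab 2 hrs RT, PI counterstain; Acumen 488nm scan; p-S6/PI ratio → % positive cells; PI count = viability.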

[7] = target: Ubiquitin carboxyl-terminal hydrolase 2 (Homo sapiens) (UniProt O75604); assay: qHTS Validation Assay for Inhibitors of Ubiquitin-specific Protease USP2a Using CHOP2 as the Reporter (AID 463106)
How it was run: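 10nM USP2 core + cpd, 30min RT; add 25nM Ub-CHOP2/25nM substrate; 60min RT; FI 485/531nm. Buffer Tris pH 8.0, CaCl2, BME, CHAPS. Norm. to NEM = 100% inhibition; time-zero read flags fluorescent artifacts.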

[8] = target: DNA polymerase III PolC-type (Bacillus subtilis (strain 168)) (UniProt P13267); assay: qHTS Validation Assay for the Inhibitors of DNA Replication in Gram-Positive Bacteria (AID 485295);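 further: reconstituted holoenzyme with PolC plus beta clamp SSB and primase; PicoGreen fluorescence of double-stranded DNA made on primed circular M13 template; series mostly up to about 57 µM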
How it was run: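 First, compound is mixed with the reconstituted replication complex and held at room temperature. Next, circular single-stranded M13Gori with nucleotides starts synthesis. Finally, PicoGreen in EDTA halts the reaction and stains double-stranded product for fluorescence reading.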

[9] = target: Tumor susceptibility gene 101 protein (Homo sapiens) (UniProt Q99816); assay: qHTS Validation Assay for Iinhibitors of HIV-1 Budding by Blocking the Interaction of PTAP/TSG101 (AID 485342; calls by dose curve)
How it was run: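 Binding of a FITC-tagged PTAP-motif peptide (50 nM) to the Tsg101 binding domain (10 uM) is monitored by fluorescence polarization. Compounds are pin-delivered before peptide addition, and incubation runs 20 min at room temperature.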

[10] = target: Thioredoxin reductase 1, cytoplasmic (Rattus norvegicus) (UniProt O89049); assay: qHTS Assay for Substrates of Mammalian Selenoprotein Thioredoxin Reductase 1 (TrxR1) (AID 488772);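 further: NADPH fluorescence in the first read after selenite addition and not the 8 min delta; a drop in NADPH fluorescence below the no-compound background marks a TrxR1 substrate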; further: potency means the concentration at half of the fitted maximal effect
How it was run: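 Quantitative HTS in Tris-HCl buffer at pH 7.5 with EDTA and Tween-20, using rat TrxR1, 400 uM NADPH and 400 uM selenite (final). A fall in initial NADPH fluorescence relative to background marked substrate behaviour.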

[11] = target: Thioredoxin reductase 1, cytoplasmic (Rattus norvegicus) (UniProt O89049); assay: qHTS Assay for Inhibitors of Mammalian Selenoprotein Thioredoxin Reductase 1 (TrxR1) (AID 488773); settings: Potency: inhibition;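 further: drop in NADPH fluorescence over an 8 min run after selenite addition; series mostly up to about 57 µM; nearly all actives have a fitted effect of over 40% in size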
How it was run: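 Steps: enzyme (90 nM) plus NADPH (400 uM final), 5 min at ~22 deg C; compound added, 15 min; selenite (400 uM final) added; fluorescence followed for 8 min. Concentration-response curves derived from the normalized delta values.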

[12] = target: Flap endonuclease 1 (Homo sapiens) (UniProt P39748); assay: qHTS Validation Assay for the Inhibitors of Human Flap endonuclease 1 (FEN1) (AID 488816)
How it was run: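 Readings taken at 0 and 15 min after starting the reaction with 50 nM (final) substrate supplied the signal. Compounds had first sat with 10 nM FEN1 reagent for 15 min at room temperature. Values come from Hill-equation concentration-response fits.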

[13] = target: M-phase phosphoprotein 8 (Homo sapiens) (UniProt Q99549); assay: qHTS Validation Assay for Inhibitors for MPP8 Chromodomain Interactions with Methylated Histone Tails (AID 488949);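 further: 50 nM MPP8 with 50 nM peptide preformed then compounds added for 30 min; AlphaScreen signal from MPP8 chromodomain bound to biotinylated H3K9me3 peptide; top concentration of the series differs between compounds; nearly all actives have a fitted effect of over 55% in size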
How it was run: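 50 nM MPP8 + 50 nM b-H3K9me3 peptide, PBS pH 7.4/0.01% Tween-20, 30 min RT; + cpd 30 min RT; + AlphaScreen donor/Ni-chelate acceptor beads 10 ug/mL final, 30 min dark; luminescence read.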

[14] = target: Chromobox protein homolog 1 (Homo sapiens) (UniProt P83916); assay: qHTS Validation Assay for Inhibitors of HP1-beta Chromodomain Interactions with Methylated Histone Tails (AID 488953);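 further: loss of AlphaScreen luminescence from HP1-beta binding biotinylated H3K9me3 peptide; series mostly up to about 110 µM; nearly all actives have a fitted effect of over 50% in size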
How it was run: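 Measured as loss of AlphaScreen luminescence from streptavidin donor and nickel acceptor beads (10 ug/mL final) bridging HP1-beta and biotin-H3(1-18)K9me3, each 50 nM. Compounds met the preassembled complex for 30 min at RT.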

[15] = target: Ferritin light chain (Equus caballus) (UniProt P02791); assay: qHTS Validation Assay for Identification of Novel General Anesthetics (AID 2323); further: series mostly up to about 77 µM
How it was run: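 Fluorescence at 535 nm (excitation 380 nm) reported loss of 1-AMA binding to horse-spleen apoferritin (10 uM) in PBS with 50% saturated 1-aminoanthracene, after 10 min room-temperature incubation with compound; values from Hill fits of normalized response.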

[16] = Validation screen for small molecules that induce DNA re-replication in MCF 10A normal breast cells (AID 463097); further: nearly all actives have a fitted effect of over 60% in size; further: potency means the concentration at half of the fitted maximal effect
How it was run: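 Image-based qHTS: normal breast cells are incubated with compound for 48 hr, stained with Hoechst, and scanned for total nuclear fluorescence. Compounds raising the fraction of nuclei with elevated DNA content count as re-replication inducers.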

[17] = qHTS Validation Assay to Find Inhibitors of Chronic Active B-Cell Receptor Signaling (AID 485345; active means well fitted curve in the direction sought with a large enough effect in the main read-out, with a control signal flat, not every such curve was filed as active)
How it was run: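 Read-out: ratio of filter-corrected green (IkappaBalpha fusion) to red (native) luciferase signal in doxycycline-induced TMD8 cells after 4 h at 37C. Titration spanned 46 uM–3 nM; Data were normalised to basal cells and 10 uM MG-132 wells.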

[18] = Quantitative high throughput screen for delayed death inhibitors of the malarial parasite plastid, 96 hour incubation (AID 488745);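 further: luciferase-expressing P. falciparum in erythrocytes at 2% hematocrit and 0.1% parasitemia; series mostly up to about 29 µM; nearly all actives have a fitted effect of over 70% in size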
How it was run: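 Growth of reporter-bearing P. falciparum in red cells is measured after 96 h with compound, covering two erythrocytic cycles. Luminescence from the integrated luciferase serves as the growth signal.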

[19] = Quantitative high throughput screen for delayed death inhibitors of the malarial parasite plastid, 48 hour incubation (AID 488752); further: nearly all actives have a fitted effect of over 65% in size
How it was run: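 One parasite generation (48 h, 37 C, 5% CO2) of luciferase-reporter P. falciparum in erythrocytes is run with test compound; decreased luminescence indicates inhibited growth.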

[20] = target: ATP-dependent 6-phosphofructokinase (Trypanosoma brucei brucei) (UniProt O15648); assay: qHTS Validation Assay to Find Inhibitors of T. brucei phosphofructokinase (AID 485368); settings: outcome: dose series up to 57.5 µM
How it was run: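 Compounds (up to 57 uM, titration series) were pinned into substrate buffer, then 1.25 nM PFK added; after 45 min at room temperature, ADP product was quantified by ADP-Glo luminescence and concentration-response curves fitted.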

Chain of ATP-dependent DNA helicase Q1 (Homo sapiens) (P46063 whole entry, looked up): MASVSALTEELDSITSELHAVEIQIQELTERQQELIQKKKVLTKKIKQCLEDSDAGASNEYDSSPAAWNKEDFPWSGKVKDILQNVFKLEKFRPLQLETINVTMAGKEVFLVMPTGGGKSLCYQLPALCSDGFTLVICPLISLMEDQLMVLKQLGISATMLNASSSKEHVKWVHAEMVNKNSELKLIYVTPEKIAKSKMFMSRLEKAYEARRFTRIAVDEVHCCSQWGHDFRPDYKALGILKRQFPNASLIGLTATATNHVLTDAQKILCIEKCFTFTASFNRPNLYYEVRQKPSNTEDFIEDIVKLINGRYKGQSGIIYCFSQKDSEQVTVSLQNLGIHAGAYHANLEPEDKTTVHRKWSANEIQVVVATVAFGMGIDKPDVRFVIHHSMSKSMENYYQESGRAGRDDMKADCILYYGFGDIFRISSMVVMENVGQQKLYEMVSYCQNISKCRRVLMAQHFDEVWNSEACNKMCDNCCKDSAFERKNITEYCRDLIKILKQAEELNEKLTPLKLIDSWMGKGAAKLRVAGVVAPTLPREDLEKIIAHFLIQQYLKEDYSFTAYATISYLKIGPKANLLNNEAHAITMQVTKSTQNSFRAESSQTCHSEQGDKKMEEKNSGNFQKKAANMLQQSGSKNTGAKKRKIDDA
Chain of ATP-dependent 6-phosphofructokinase (Trypanosoma brucei brucei) (O15648 whole entry, looked up): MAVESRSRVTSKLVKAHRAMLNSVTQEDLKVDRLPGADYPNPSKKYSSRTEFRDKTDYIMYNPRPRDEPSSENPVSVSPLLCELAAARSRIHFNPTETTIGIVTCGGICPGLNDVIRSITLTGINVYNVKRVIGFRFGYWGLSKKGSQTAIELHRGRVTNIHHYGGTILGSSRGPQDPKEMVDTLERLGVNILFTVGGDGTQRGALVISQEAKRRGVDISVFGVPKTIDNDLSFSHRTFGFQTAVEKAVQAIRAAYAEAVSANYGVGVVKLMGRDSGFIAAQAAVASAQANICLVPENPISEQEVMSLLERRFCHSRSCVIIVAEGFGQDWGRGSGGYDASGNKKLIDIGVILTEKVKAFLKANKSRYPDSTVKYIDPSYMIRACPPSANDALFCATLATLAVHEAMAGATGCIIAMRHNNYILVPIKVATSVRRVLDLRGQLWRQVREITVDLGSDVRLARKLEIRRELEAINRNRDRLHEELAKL
Chain of M-phase phosphoprotein 8 (Homo sapiens) (Q99549 whole entry, looked up): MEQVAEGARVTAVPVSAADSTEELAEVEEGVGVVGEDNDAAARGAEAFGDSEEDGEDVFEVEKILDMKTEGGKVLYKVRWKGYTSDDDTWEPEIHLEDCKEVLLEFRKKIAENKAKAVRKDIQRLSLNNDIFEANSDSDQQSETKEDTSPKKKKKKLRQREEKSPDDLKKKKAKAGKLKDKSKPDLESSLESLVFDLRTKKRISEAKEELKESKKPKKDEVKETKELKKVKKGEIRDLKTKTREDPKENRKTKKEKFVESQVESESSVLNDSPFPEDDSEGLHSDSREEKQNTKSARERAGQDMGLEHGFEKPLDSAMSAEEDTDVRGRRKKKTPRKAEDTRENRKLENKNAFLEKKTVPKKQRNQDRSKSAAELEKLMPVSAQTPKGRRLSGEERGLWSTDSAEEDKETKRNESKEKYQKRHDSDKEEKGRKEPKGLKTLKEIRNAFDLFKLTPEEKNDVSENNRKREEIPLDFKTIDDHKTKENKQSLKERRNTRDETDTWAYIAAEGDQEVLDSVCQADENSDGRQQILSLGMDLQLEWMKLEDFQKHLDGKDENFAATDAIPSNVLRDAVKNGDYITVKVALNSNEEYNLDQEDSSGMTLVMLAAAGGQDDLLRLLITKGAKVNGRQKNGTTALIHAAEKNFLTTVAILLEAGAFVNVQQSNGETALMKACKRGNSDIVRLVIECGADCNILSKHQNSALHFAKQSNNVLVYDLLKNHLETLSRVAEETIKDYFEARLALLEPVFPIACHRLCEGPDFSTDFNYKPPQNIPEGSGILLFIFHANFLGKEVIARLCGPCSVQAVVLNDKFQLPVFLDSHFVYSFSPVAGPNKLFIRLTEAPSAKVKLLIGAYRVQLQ
Chain of Flap endonuclease 1 (Homo sapiens) (P39748 whole entry, looked up): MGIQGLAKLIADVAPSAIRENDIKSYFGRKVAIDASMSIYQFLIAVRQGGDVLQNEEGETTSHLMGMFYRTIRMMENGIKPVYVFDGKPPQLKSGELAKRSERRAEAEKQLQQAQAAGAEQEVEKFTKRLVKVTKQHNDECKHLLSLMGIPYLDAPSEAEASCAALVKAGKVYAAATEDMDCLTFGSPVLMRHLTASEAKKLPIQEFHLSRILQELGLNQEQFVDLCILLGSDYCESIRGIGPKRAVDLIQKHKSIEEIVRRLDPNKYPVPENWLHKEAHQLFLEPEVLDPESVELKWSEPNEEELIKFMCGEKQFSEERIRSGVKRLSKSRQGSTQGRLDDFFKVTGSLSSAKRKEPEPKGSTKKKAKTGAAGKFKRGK
Chain of Ubiquitin carboxyl-terminal hydrolase 2 (Homo sapiens) (O75604 whole entry, looked up): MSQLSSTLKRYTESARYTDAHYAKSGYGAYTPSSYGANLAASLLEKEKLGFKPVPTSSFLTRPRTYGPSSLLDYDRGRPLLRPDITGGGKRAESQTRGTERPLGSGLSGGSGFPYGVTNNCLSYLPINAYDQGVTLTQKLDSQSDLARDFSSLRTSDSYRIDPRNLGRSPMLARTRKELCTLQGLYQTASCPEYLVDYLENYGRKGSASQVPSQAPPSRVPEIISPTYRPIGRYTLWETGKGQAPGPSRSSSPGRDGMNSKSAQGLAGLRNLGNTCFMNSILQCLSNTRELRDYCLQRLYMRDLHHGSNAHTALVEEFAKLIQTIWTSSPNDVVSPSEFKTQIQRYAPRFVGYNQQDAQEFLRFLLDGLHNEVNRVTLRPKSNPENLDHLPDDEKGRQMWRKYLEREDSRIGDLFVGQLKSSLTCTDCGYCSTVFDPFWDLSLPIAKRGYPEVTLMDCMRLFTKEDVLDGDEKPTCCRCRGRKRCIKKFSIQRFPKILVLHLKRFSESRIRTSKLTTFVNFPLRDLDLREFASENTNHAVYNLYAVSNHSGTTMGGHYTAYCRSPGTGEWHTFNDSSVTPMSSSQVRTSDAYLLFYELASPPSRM
Chain of RecQ-like DNA helicase BLM (Homo sapiens) (P54132 whole entry, looked up): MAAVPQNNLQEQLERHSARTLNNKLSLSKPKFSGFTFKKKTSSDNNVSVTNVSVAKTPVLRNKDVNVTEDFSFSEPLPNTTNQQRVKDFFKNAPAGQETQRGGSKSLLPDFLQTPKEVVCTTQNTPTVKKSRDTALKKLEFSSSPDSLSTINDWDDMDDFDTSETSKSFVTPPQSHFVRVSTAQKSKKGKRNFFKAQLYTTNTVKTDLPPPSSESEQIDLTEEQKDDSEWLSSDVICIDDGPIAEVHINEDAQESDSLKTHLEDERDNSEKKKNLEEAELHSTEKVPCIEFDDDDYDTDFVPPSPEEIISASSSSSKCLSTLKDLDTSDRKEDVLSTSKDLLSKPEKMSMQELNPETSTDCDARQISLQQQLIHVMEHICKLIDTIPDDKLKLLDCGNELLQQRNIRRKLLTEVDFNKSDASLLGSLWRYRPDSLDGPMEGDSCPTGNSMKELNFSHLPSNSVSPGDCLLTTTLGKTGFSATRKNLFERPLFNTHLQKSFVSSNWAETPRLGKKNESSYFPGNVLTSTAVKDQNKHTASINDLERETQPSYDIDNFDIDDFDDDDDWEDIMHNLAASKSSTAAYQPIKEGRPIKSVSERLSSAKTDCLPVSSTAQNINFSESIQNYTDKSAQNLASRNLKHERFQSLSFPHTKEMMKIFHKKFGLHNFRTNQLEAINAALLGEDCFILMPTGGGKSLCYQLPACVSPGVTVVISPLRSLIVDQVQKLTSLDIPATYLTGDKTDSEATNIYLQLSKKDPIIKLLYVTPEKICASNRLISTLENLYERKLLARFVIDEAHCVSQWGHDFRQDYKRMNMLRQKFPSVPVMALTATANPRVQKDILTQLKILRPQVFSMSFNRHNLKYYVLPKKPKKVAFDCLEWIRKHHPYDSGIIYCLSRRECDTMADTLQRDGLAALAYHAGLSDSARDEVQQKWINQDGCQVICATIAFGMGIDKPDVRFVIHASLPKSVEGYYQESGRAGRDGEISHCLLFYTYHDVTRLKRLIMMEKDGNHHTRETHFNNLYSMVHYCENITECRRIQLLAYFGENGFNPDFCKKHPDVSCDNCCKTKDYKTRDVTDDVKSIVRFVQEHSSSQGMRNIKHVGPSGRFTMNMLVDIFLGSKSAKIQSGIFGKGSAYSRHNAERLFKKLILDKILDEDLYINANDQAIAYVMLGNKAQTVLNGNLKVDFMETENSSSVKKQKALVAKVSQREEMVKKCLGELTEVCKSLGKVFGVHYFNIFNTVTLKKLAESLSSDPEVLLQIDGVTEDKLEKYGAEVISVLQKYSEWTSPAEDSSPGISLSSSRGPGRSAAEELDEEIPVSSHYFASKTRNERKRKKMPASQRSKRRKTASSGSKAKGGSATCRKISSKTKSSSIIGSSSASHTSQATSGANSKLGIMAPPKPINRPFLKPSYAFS
Chain of Ferritin light chain (Equus caballus) (P02791 2-175 limits assumed): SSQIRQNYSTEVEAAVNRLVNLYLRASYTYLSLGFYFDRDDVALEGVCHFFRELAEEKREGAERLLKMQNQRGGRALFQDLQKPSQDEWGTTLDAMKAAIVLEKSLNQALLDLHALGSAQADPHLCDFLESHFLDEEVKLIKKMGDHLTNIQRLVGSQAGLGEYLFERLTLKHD
Chain of Tumor susceptibility gene 101 protein (Homo sapiens) (Q99816 whole entry, looked up, the tested form may be a part): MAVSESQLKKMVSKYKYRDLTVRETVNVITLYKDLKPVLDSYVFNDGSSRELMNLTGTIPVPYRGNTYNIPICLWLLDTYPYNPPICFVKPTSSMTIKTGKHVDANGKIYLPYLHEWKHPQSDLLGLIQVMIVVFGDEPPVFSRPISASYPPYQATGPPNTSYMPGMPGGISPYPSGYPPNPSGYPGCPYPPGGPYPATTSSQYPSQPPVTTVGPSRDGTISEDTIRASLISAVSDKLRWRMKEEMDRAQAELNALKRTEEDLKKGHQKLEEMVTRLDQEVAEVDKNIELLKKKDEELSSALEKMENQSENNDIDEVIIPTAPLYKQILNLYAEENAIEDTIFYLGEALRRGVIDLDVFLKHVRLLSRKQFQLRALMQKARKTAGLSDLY

Structure (SMILES)	outcome [1]	Potency [2]	outcome [3]	Potency [4]	outcome [5]	Potency [6]	outcome [7]	outcome [8]	outcome [9]	Potency [10]	Potency [11]	outcome [12]	Potency [13]	Potency [14]	outcome [15]	Potency [16]	outcome [17]	Potency [18]	outcome [19]	outcome [20]
O=c1cc(-c2ccc(O)cc2)oc2cc(O)cc(O)c12	inactive	inactive	inactive	inactive	inactive	inactive	inactive	inactive	inactive	inactive	inactive	inactive	inactive	inactive						
NC(N)=Nc1nc(CSCC/C(N)=N/S(N)(=O)=O)cs1	inactive		inactive	inactive	inactive	inactive	inactive	inactive	inactive	inactive	inactive	inactive	inactive	inactive	inactive	inactive	inactive	inactive	inactive	
CC1(C)CCC2=C(O1)c1ccccc1C(=O)C2=O	inactive	25.1 µM (active)		inactive	inactive		inactive	inactive	inactive	18.9 µM (active)		inactive	inactive							
O=C1NCC2(CCN(CCc3ccccc3)CC2)O1	inactive		inactive	inactive	inactive	inactive	inactive	inactive	inactive	inactive	inactive	inactive	inactive	inactive	inactive	inactive	inactive	inactive	inactive	
O=C(NCCN1CCOCC1)c1ccc(Cl)cc1			inactive	inactive	inactive	inactive	inactive	inactive	inactive	inactive	inactive		inactive				inactive			inactive
COc1ccccc1N1CCN(CCCNc2cc(=O)n(C)c(=O)n2C)CC1	inactive		inactive	inactive	inactive	inactive	inactive	inactive	inactive	inactive		inactive	inactive	inactive	inactive	inactive	inactive		inactive	
O=C1NC(=O)C(c2ccccc2)(c2ccccc2)N1	inactive		inactive	inactive	inactive	inactive	inactive	inactive	inactive	inactive	inactive	inactive	inactive	inactive	inactive	inactive	inactive	inactive	inactive	inactive
C[N+](C)(C)CC(=O)O			inactive	inactive	inactive	inactive	inactive	inactive	inactive	inactive	inactive						inactive			
CC(C)OC(=O)C(C)(C)Oc1ccc(C(=O)c2ccc(Cl)cc2)cc1	inactive		inactive	inactive	inactive		inactive	inactive	inactive	inactive	inactive	inactive	inactive	inactive		inactive				
CC(C)(C)c1ccc(C(O)CCCN2CCC(C(O)(c3ccccc3)c3ccccc3)CC2)cc1 (stereo unspecified)	inactive			18.5 µM (active)		7.36 µM (active)	inactive	inactive	inactive	inactive	inactive					11.2 µM (active)	inactive	inactive	inactive	inactive
NCCS	inactive		inactive	inactive	inactive	inactive	inactive	inactive	inactive		inactive	inactive	inactive		inactive	inactive	inactive	inactive	inactive	inactive
CCN(CC)CCNC(=O)c1ccc(N)cc1	inactive		inactive	inactive	inactive	inactive		inactive	inactive	inactive	inactive		inactive	inactive	inactive	inactive	inactive	inactive	inactive	inactive
CCN(CC)CCOC(=O)c1ccc(N)cc1	inactive		inactive	inactive	inactive	inactive	inactive	inactive	inactive	inactive	inactive	inactive	inactive	inactive	inactive	inactive	inactive	inactive	inactive	inactive
Cc1cccc(C)c1OCC(C)N (stereo unspecified)	inactive	inactive	inactive	inactive	inactive	inactive	inactive	inactive	inactive	inactive	inactive	inactive	inactive	inactive		inactive	inactive	inactive	inactive	
Clc1ccc(C(c2ccc(Cl)cc2)n2cc[n+](CC(OCc3ccc(Cl)cc3Cl)c3ccc(Cl)cc3Cl)c2)cc1 (stereo unspecified)				inactive				inactive	inactive	inactive	inactive						inactive			
CCCCCN(C)CCC(O)(P(=O)(O)O)P(=O)(O)O			inactive	inactive	inactive	inactive	inactive	inactive	inactive	inactive	inactive	inactive	inactive	inactive			inactive			inactive
CC(=O)CCCCn1c(=O)c2c(ncn2C)n(C)c1=O	inactive	inactive	inactive	inactive	inactive	inactive	inactive	inactive	inactive	inactive	inactive		inactive	inactive	inactive	inactive	inactive	inactive	inactive	inactive
CC(=O)N[C@@H](CS)C(=O)O			inactive	inactive	inactive	inactive	inactive	inactive	inactive	inactive	inactive	inactive	inactive	inactive	inactive	inactive	inactive	inactive	inactive	inactive

Reference: PubChem BioAssay (NCATS)
